# Reference: PubChem BioAssay (NCATS)
# “And” between values parts separate entries of the source, which are not always exact repeats. Identical values can stand only once. Results filed as inconclusive are left out. Entries that show only a call come without a potency. More than one record can exist for a structure, and the calls need not agree. The source made the active and inactive calls. Unless noted, the call rests on the fitted dose curve; in most records, active means well fitted curve in the direction sought with a large enough effect; inconclusive means small, poorly fitted or top-dose-only effect, or another doubt; inactive means no such curve, though single readings can be large; an effect the other way counts as inactive or inconclusive.
# Experiments:
# [1] = test system: HeLa; assay: Primary qHTS to identify gynecologic anti-cancer compounds using libraries of approved drugs and bioactive compounds (AID 1345084); conditions: Gynecologic cancer cell panel viability, ATPlite luminescence, 48 h; series mostly up to 57.5 µM; further: nearly all actives have a fitted effect of over 55% in size; further: potency means the concentration at half of the fitted maximal effect
# Procedure, shortened: (§1)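 Measured: luminescence after ATPlite addition (15 min, RT). Exposure: 48 h, 37 C, 5% CO2.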
# [2] = test system: Hek293T; assay: as above; conditions: Gynecologic cancer cell panel viability, ATPlite luminescence, 48 h, control line for the selectivity index; series mostly up to 57.5 µM
# Procedure, shortened: as §1
# [3] = test system: JEG-3; assay: as above; conditions: Gynecologic cancer cell panel viability, ATPlite luminescence, 48 h; series mostly up to 57.5 µM
# Procedure, shortened: as §1
# [4] = test system: OV90; assay: as above; conditions: Gynecologic cancer cell panel viability, ATPlite luminescence, 48 h; series mostly up to 57.5 µM
# Procedure, shortened: as §1
# [5] = test system: PA-1; assay: as above; conditions: Gynecologic cancer cell panel viability, ATPlite luminescence, 48 h; series mostly up to 57.5 µM
# Procedure, shortened: as §1
# [6] = test system: SKOV3; assay: as above; conditions: Gynecologic cancer cell panel viability, ATPlite luminescence, 48 h; series mostly up to 57.5 µM
# Procedure, shortened: as §1
# [7] = test system: Tov-21-G; assay: as above; conditions: Gynecologic cancer cell panel viability, ATPlite luminescence, 48 h; series mostly up to 57.5 µM
# Procedure, shortened: as §1
# [8] = test system: Tov112D; assay: as above; conditions: Gynecologic cancer cell panel viability, ATPlite luminescence, 48 h; series mostly up to 57.5 µM
# Procedure, shortened: as §1
# [9] = test system: astro; assay: Drug repurposing screens with cells derived from glioblastoma tumor samples (AID 1345199); conditions: viability, ATP luminescence, 48 h; series mostly up to 45.9 µM; further: nearly all actives have a fitted effect of over 40% in size; further: potency means the concentration at half of the fitted maximal effect
# Procedure, shortened: (§2)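 Primary testing used CD133+ neurospheres from four GBM patients, seven concentrations, 48 h exposure and ATP-based viability; confirmation added three slower-growing patient lines.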
# [10] = qHTS assay to identify inhibitors of the type 1 interferon - major histocompatibility complex class I in skeletal muscle: Counter screen cell viability and HiBit confirmation (AID 1347412); conditions: iHSKM muscle cells + IFN-b, HiBiT or CellTiter-Glo, 24 h; Potency: HiBiT; Viability, at 45.9 µM (top of the series); further: nearly all actives have a fitted effect of over 60% in size
# Procedure, shortened: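 HLA-B*08:01–HiBiT knock-in immortalized human myoblasts (C25cl48) stimulated with 4.0 ng/ml human IFN-beta and dosed with compound in a 12-point 1:3 titration (top final 46 uM). After 24 hrs at 37 C, HiBiT lytic luminescence or CellTiter Glo ATP read out.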
# [11] = Drug repurposing screens with cells derived from glioblastoma tumor samples (AID 1345199); conditions: GBM patient neurospheres viability, ATP luminescence, 48 h; further: nearly all actives have a fitted effect of over 40% in size; further: potency means the concentration at half of the fitted maximal effect
# Procedure, shortened: as §2
# [12] = qHTS assay for small molecule activators of the human pregnane X receptor (PXR) signaling pathway (AID 720659; call rule not given here)
# [13] = molecular target: Nuclear receptor subfamily 1 group I member 2 (Rattus norvegicus) (UniProt Q9R1A7); assay: qHTS assay for small molecule activators of the rat pregnane X receptor (rPXR) signaling pathway (AID 651751; call rule not given here); conditions: rPXR reporter cells, luciferase (One-Glo), 24 h
# Chain of Nuclear receptor subfamily 1 group I member 2 (Rattus norvegicus) (Q9R1A7 whole entry, looked up): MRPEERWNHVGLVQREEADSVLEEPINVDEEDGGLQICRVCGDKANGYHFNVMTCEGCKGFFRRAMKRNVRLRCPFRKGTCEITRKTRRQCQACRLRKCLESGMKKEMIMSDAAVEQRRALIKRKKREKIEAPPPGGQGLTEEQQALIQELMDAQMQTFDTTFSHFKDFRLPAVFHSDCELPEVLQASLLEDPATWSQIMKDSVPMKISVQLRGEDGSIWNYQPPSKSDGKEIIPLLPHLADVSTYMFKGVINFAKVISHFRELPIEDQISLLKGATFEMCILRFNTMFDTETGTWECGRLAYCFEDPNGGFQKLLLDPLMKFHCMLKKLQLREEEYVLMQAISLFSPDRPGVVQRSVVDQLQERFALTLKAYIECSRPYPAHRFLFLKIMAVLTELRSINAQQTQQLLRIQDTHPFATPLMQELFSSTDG
# [14] = at 45.9 µM (top of the series), tumour line B
# [15] = at 45.9 µM (top of the series), tumour line D
# [16] = at 46 µM (top of the series), tumour line A
# [17] = at 46.1 µM (top of the series), tumour line C
SMILES,Potency [1],Potency [2],Potency [3],Potency [4],Potency [5],Potency [6],Potency [7],Potency [8],Potency [9],Potency [10],"activity, negative = cell killing [11, 14]","activity, negative = cell killing [11, 15]","activity, negative = cell killing [11, 16]","activity, negative = cell killing [11, 17]",outcome [12],Potency ([11]; tumour line A),"activity, negative = cell killing ([11]; at 20 µM (top of the series), tumour line C)","activity, negative = cell killing ([11]; at 21.2 µM (top of the series), tumour line B)",max response [13]
OC(CN1CCC(Cc2ccc(F)cc2)CC1)c1ccc(Cl)cc1 (stereo not drawn),inactive,inactive,inactive,inactive,inactive,inactive,inactive,inactive,inactive,,,,,,,,,,
CC[C@@H](C)[C@H](NC(=O)[C@H](CC1CCCCC1)NC(=O)c1ccno1)C(=O)N1CCC2(CCc3ccccc32)CC1,inactive,inactive,inactive,inactive,inactive,inactive,inactive,inactive,,inactive,,,,,,,,,
CCCC(CCC)C(=O)O,inactive,inactive,inactive,inactive,inactive,,inactive,inactive,inactive,,-7.18% (inactive),-10.3% (inactive),-15.5% (inactive),0.524% (inactive),inactive,,,,
CCN(CC)CCCC(C)Nc1ccnc2cc(Cl)ccc12 (stereo not drawn),inactive,inactive,inactive,5.62 µM (active),inactive,inactive,inactive,inactive,inactive,,,,,3.03% (inactive),,15.8 µM (active),,,
OC(CCN1CCCCC1)(c1ccccc1)C1CC2C=CC1C2 (stereo not drawn),inactive,inactive,inactive,inactive,inactive,inactive,inactive,inactive,inactive,,-6.31% (inactive) and -18.3% (inactive),,,-5.16% (inactive),,,,,
NNCCc1ccccc1,inactive,inactive,inactive,inactive,inactive,inactive,inactive,inactive,inactive,,,,,,,,-0.565% (inactive),-10.9% (inactive),
COc1ccc2nc(S(=O)Cc3ncc(C)c(OC)c3C)[nH]c2c1 (stereo not drawn),inactive,inactive,inactive,inactive,inactive,inactive,inactive,inactive,inactive,,-19.3% (inactive),,,,,,,,14.6% (inactive)
COc1cc(Nc2ncc3c(n2)-c2ccc(Cl)cc2C(c2c(F)cccc2OC)=NC3)ccc1C(=O)O,inactive,inactive,inactive,28.2 µM (active) and inactive,inactive,25.1 µM (active) and inactive,inactive,inactive,,inactive,,,,,,,,,
CC(=O)Oc1ccccc1C(=O)O,inactive,inactive,inactive,inactive,inactive,inactive,inactive,inactive,inactive,,,-4.86% (inactive),-15.2% (inactive),-19.2% (inactive),inactive,,,,-0.967% (inactive) and 1.6% (inactive) and -0.848% (inactive)
